# Assay results published in PubChem BioAssay (NCI).
# The panel holds about 83,000 compounds, 20% with a hit somewhere; the sample as a whole holds those more often.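 Interpretation: 100, growth as untreated; towards 0, rising growth inhibition; 0, no net growth; 0 to -100, cell death. Compounds scoring below 10 were considered active.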 Active and inactive are the calls of the source.
# System: UO-31 renal
# Assay: NCI-60 one-dose screen, 48 h (100 = growth as untreated, 0 = no growth, -100 = all killed)
# Details: 10 µM unless noted
row,Structure (SMILES),growth
1,C=CC(=O)N1CCC(Oc2cc3c(Nc4ccc(Cl)c(Cl)c4F)ncnc3cc2OC)CC1,-31.6% (active)
2,FC(F)(F)c1ccc(CNc2ccc(Cc3c[nH]c4ncc(Cl)cc34)cn2)cn1,10.7% (inactive)
3,O=S1(=O)OC(c2cc(Cl)c(O)c(Br)c2)(c2cc(Cl)c(O)c(Br)c2)c2ccccc21,76.5% (inactive)
4,CC(C)(C)OC(=O)N1CCC(O)[C@@H](O[Si](c2ccccc2)(c2ccccc2)C(C)(C)C)[C@H]1/C=C/c1ccccc1 (stereo partly drawn),39.1% (inactive)
5,Cc1cn(-c2cc(NC(=O)c3ccc(C)c(Nc4nccc(-c5cccnc5)n4)c3)cc(C(F)(F)F)c2)cn1,-3.45% (active)
6,Cc1cnc(Nc2ccc(OCCN3CCCC3)cc2)nc1Nc1cccc(S(=O)(=O)NC(C)(C)C)c1,-96.3% (active)
7,Cc1cccc(C)c1N1C(c2ccccc2)=NNC12C=CC(=O)c1c(O)cccc12 (stereo not drawn),48.4% (inactive)
8,C=CC(=O)Nc1cccc(Nc2nc(Nc3ccc(N4CCN(C(C)=O)CC4)cc3OC)ncc2C(F)(F)F)c1,-18.3% (active)
9,COc1ccc(/C(C)=C(\c2ccc(Cl)cc2)c2ccc(OCCN3CCCCCC3)cc2)cc1,46% (inactive)
10,Cc1cc(C(=O)Nc2cc(Oc3ccc4nc(NC(=O)C5CC5)cn4n3)ccc2C)n(C)n1,14.4% (inactive)
11,CO[C@H](C(=O)N[C@@H](CCCCNC(=O)OCc1ccccc1)C(=O)OC(C)(C)C)[C@@H]1Cc2cc3cc(OC4CC(OC5CC(O)C(O)C(C)O5)C(O)C(C)O4)c(C)c(O)c3c(O)c2C(=O)[C@H]1OC1CC(OC2CC(OC3CC(C)(O)C(O)C(C)O3)C(O)C(C)O2)C(O)C(C)O1 (stereo partly drawn),10.5% (inactive)
12,CCN(CCCOc1ccc2c(Nc3cc(CC(=O)Nc4cccc(F)c4)[nH]n3)ncnc2c1)CCOP(=O)(O)O,69.3% (inactive)
13,CC/C=C\C[C@H]1C/C=C2/C(=O)C=C[C@@H]2C/C=C\CCCC(=O)O1,-90.3% (active)
14,Cc1cn(-c2cc(NC(=O)c3ccc(C)c(Nc4nccc(-c5cnccn5)n4)c3)cc(C(F)(F)F)c2)cn1,62.9% (inactive)
15,COc1cc2ncnc3c2cc1OCCCCCN(C)Cc1ccc(Br)cc1N3,11.2% (inactive)
16,C[C@@]1(C(=O)Nc2ccc(F)nc2)CCCN1c1nc(Nc2cc(C3CC3)[nH]n2)c2cccn2n1,2.07% (active)
17,C[C@]12O[C@H](C[C@]1(O)CO)n1c3ccccc3c3c4c(c5c6ccccc6n2c5c31)CNC4=O,-63.1% (active)
18,CCN1CCN(CCCN(C[C@H]2Cc3ccccc3CN2)[C@H]2CCCc3cccnc32)CC1,53.2% (inactive)
19,COCc1c(-c2ccc(NC(=O)Nc3cc(C(F)(F)F)ccc3F)c(F)c2)c2c(N)ncnn2c1CN1CCOCC1,-20% (active)

row,Structure (SMILES),growth
1,COc1cc2cc(NCc3ccc(F)cc3)nc(C)c2cc1OC,49.6% (inactive)
2,CC(=O)C1=C(C)NC(SCc2nnc(-c3ccc(C)cc3)o2)=NC1c1ccc(F)cc1 (stereo not drawn),83.6% (inactive)
3,N#CC[C@H](C1CCCC1)n1cc(-c2ncnc3[nH]ccc23)cn1,26.8% (inactive)
4,Cc1ccc(-[n+]2c3cc(N)c(C)cc3nc3cc(C)c(Nc4ccccc4)cc32)cc1,-86.8% (active)
5,COc1cc2cc(NCc3ccc(Cl)cc3)nc(C)c2cc1OC,41.4% (inactive)
6,CC(=O)c1cnc2ccc(-c3cc(Cl)c(O)c(Cl)c3)nc2c1NC1CCC(CN(C)C)CC1 (stereo not drawn),-33.1% [2.5 µM] (active)
7,CCN(CC)c1cc2oc3cc(N)cc(=N)c-3nc2cc1C,67.9% (inactive)
8,CO[C@H]1C[C@@H]2CC[C@@H](C)[C@@](O)(O2)C(=O)C(=O)N2CCCC[C@H]2C(=O)O[C@H]([C@H](C)C[C@@H]2CC[C@@H](O)[C@H](OC)C2)CC(=O)[C@H](C)/C=C(\C)[C@@H](O)[C@@H](OC)C(=O)[C@H](C)C[C@H](C)\C=C/C=C/C=C/1C,20.7% (inactive)
9,COc1cccc(NC(=O)Nc2ccc(Nc3ncnc4sc5c(c34)CCN(C(=O)CCl)C5)cc2)c1,66.6% (inactive)
10,CCN(CC)CCNC(=O)c1c(C)[nH]c(/C=C2\C(=O)Nc3ccc(F)cc32)c1C,7.88% (active)
11,CO[C@@H](C)Cn1c(=O)n(C)c2cnc3ccc(-c4cncc(C(C)(C)O)c4)cc3c21,-18.6% (active)
12,Cc1c(N)ccc(-c2ccc(N)c(C)c2S(=O)(=O)O)c1S(=O)(=O)O,88% (inactive)
13,CNC(=O)c1cc(Oc2ccc(NC(=O)Nc3ccc(Cl)c(C(F)(F)F)c3)c(F)c2)ccn1,-43.1% (active)
14,COCCOc1cnc2ccn([C@H](C)c3nnc4c(F)cc(-c5cnn(C)c5)cn34)c(=O)c2c1,60% (inactive)
15,N#Cc1c(-c2ccc(Cl)cc2)csc1NC(=O)Nc1cccc(C(F)(F)F)c1,-2.89% (active)
16,CC(=O)C1CC(C)CCC1C(C)C (stereo not drawn),67.4% (inactive)
17,O=C(COc1cccc(/C=C2\Cc3ccc(Cl)cc3C2=O)c1)Nc1nccs1,-68% (active)
18,O=C(Cn1ccnc1)Nc1ccc(-c2nc3ccccc3s2)cc1,60.4% (inactive)
19,CN1CCC(CNc2ccc3ncc(-c4cccc(OC(F)(F)F)c4)n3n2)CC1,-95.1% (active)
